“And” between values parts separate entries of the source, which are not always exact repeats. Equal entries are not always repeated. Results filed as inconclusive are left out. Where a structure was tested more than once in an assay, its records may differ in their call. The source made the active and inactive calls. Calls come from the whole dose curve; as a rule, active = well fitted curve in the direction sought with a large enough effect; inconclusive = small, poorly fitted or top-dose-only effect, or another doubt; inactive = no such curve, though single readings can be large; an effect the other way counts as inactive or inconclusive.

A short description of test [1]: NS1 protein of Zika virus - qHTS assay to identify small molecule inhibitors in human HEK 293 cells (AID 1347053). Note: nearly all actives have a fitted effect of over 55% in size. In short, it runs like this: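 Read-out is a two-antibody TR-FRET for ZIKV NS1, normalized between uninfected cells and infected cells. Compound added 1 h before MR766 infection at MOI 0.5; human HEK 293 cells incubated 24 h, 37 C.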
Background: qHTS replaces the single test concentration by a dilution series.

The nature of test [2]: qHTS of pediatric cancer cell lines to identify multiple opportunities for drug repurposing: Primary screen for TC32 cells (AID 1347089). Note: nearly all actives have a fitted effect of over 60% in size. In outline: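 TC32 cells, 500-1,000/well in growth medium, compound-treated 48 h at 37 °C; viability from CellTiter-Glo luminescence. Primary screen: MIPE 11-point (0.78 nM–46 µM final), NPC 8-point (0.59 nM–46 µM final); confirmatory at 11-point dilutions.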

Test [3] can be described thus: qHTS of pediatric cancer cell lines to identify multiple opportunities for drug repurposing: Primary screen for DAOY cells (AID 1347090). Note: nearly all actives have a fitted effect of over 55% in size. In short, it runs like this: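 Cell viability, CellTiter-Glo luminescence; 500-1,000 cells/well, 8- or 11-point titration, 48 h compound exposure at 37 degrees C, 5% CO2. Controls: DMSO neutral, bortezomib 2.3 µM final as positive.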
Potency is the fitted concentration of half-maximal effect.

Consider `Oc1ccc(OCc2ccccc2)cc1`, for which the Potency entry in test [1] and in test [2] was “inactive” throughout.

Consider `Clc1ccc(C(Cn2ccnc2)OCc2c(Cl)cccc2Cl)c(Cl)c1` (centres undefined), for which the Potency entry in test [1] was “inactive and 14.8 µM (active)”. Besides, the Potency entry in test [2] is “inactive”.

Turning to `CCCCN(CCCC)CCC(O)c1cc2c(Cl)cc(Cl)cc2c2cc(C(F)(F)F)ccc12` (centres undefined), the Potency entry in test [1] and in test [2] was “inactive” each time.

Regarding `COCCCOc1ccnc(CS(=O)c2nc3ccccc3[nH]2)c1C` (centres undefined), the Potency result in test [1], in test [2] and in test [3] was “inactive” in each case.

`N=C(N)c1ccc2cc(OC(=O)c3ccc(N=C(N)N)cc3)ccc2c1`: the Potency result in test [1] and in test [2] was “inactive” in each case.

Take `CC(C)C[C@H](NC(=O)[C@H](Cc1ccccc1)NC(=O)c1cnccn1)B(O)O`: the Potency is 33.2 nM (active) in test [1] and 83.6 nM (active) in test [2].

As to `CCN(CC)CCOc1ccc(Cc2ccccc2)cc1`, the Potency entry in test [1], in test [2] and in test [3] was “inactive” each time.

As to `Cc1ccc(NC(=O)c2ccc(CN3CCN(C)CC3)cc2)cc1Nc1nccc(-c2cccnc2)n1`, the Potency entry in test [1], in test [2] and in test [3] was “inactive” each time.

As to `O=C1CCc2ccc(OCCCCN3CCN(c4cccc(Cl)c4Cl)CC3)cc2N1`, the Potency entry in test [2] and in test [3] was “inactive” in each case.

For the molecule `Cc1ccc(C(=O)c2cc(O)c(O)c([N+](=O)[O-])c2)cc1`, the Potency result in test [1], in test [2] and in test [3] was “inactive” throughout.

In the case of `C[Se]CCC(N)C(=O)O` (centres undefined), the Potency entry in test [1], in test [2] and in test [3] was “inactive” each time.

For the molecule `CCCOc1ccc2nc(NC(=O)OC)[nH]c2c1`, the Potency in test [1] is 46.9 nM (active); in test [2], 187 nM (active) and 131 nM (active); in test [3], 66.8 nM (active) and 14.8 nM (active).

As for `CCc1nc(N)nc(N)c1-c1ccc(Cl)cc1`, the Potency in test [1] was 9350 nM (active); in test [2], 3.74 µM (active) and 11.7 µM (active); in test [3], 5.31 µM (active) and 18.7 µM (active).

Take `Cc1ccc(Nc2nccc(N(C)c3ccc4c(C)n(C)nc4c3)n2)cc1S(N)(=O)=O`: the Potency entry in test [1] and in test [2] was “inactive” throughout.

As to `CCCCCCCCCCCCCCCCCCCCCCO`, the Potency entry in test [1] and in test [2] was “inactive” each time.

For the molecule `COc1c2occc2cc2ccc(=O)oc12`, the Potency entry in test [1] and in test [2] was “inactive” each time.

`CN(C)[C@@H](CCOc1cccc2ccccc12)c1ccccc1`: the Potency entry in test [1], in test [2] and in test [3] was “inactive” throughout.

In the case of `COC(=O)N[C@H](C(=O)N[C@@H](Cc1ccccc1)[C@@H](O)CN(Cc1ccc(-c2ccccn2)cc1)NC(=O)[C@@H](NC(=O)OC)C(C)(C)C)C(C)(C)C`, the Potency result in test [1], in test [2] and in test [3] was “inactive” in each case.

For the molecule `N[C@@H](Cc1cc(I)c(Oc2cc(I)c(O)c(I)c2)c(I)c1)C(=O)O`, the Potency result in test [1], in test [2] and in test [3] was “inactive” each time.

As to `S=c1nc[nH]c2nc[nH]c12`, the Potency is 14800 nM (active) in test [1]; 8.36 µM (active) and 20.8 µM (active) in test [2]; 2.66 µM (active) and 5.9 µM (active) in test [3].

In the case of `COc1cc(C(C)=O)ccc1OCCCN1CCC(c2noc3cc(F)ccc23)CC1`, the Potency result in test [1] and in test [2] was “inactive” each time.

In the case of `CC(C)Oc1ccc2c(=O)c(-c3ccccc3)coc2c1`, the Potency entry in test [1] and in test [2] was “inactive” each time.

For `COc1cc(OC)c(C(=O)CCCN2CCCC2)c(OC)c1`, the Potency entry in test [1], in test [2] and in test [3] was “inactive” throughout.

Turning to `O=C(O)c1cccc(-c2noc(-c3ccccc3F)n2)c1`, the Potency entry in test [1] and in test [2] was “inactive” in each case.

Regarding `CC1=C(C(=O)O)N2C(=O)[C@@H](NC(=O)[C@H](N)C3=CCC=CC3)[C@H]2SC1`, the Potency entry in test [1], in test [2] and in test [3] was “inactive” throughout.

As to `Cc1nccn1CC1CCc2c(c3ccccc3n2C)C1=O` (centres undefined), the Potency result in test [1], in test [2] and in test [3] was “inactive” in each case.

In the case of `CC(=O)Nc1ccc(O)cc1`, the Potency entry in test [1], in test [2] and in test [3] was “inactive” each time.

As for `CC(C)[N+]1(C)[C@@H]2CC[C@H]1CC(OC(=O)C(CO)c1ccccc1)C2` (some centres undefined), the Potency result in test [1] and in test [2] was “inactive” throughout.

`COC(=O)C1=C(C)NC(C)=C(C(=O)OCCCN2CCC(c3ccccc3)(c3ccccc3)CC2)C1c1cccc([N+](=O)[O-])c1` (centres undefined): the Potency entry in test [1], in test [2] and in test [3] was “inactive” in each case.

As to `Nc1ncn([C@H]2C[C@H](O)[C@@H](CO)O2)c(=O)n1`, the Potency result in test [1], in test [2] and in test [3] was “inactive” throughout.

As to `O=C(NOCC1CC1)c1ccc(F)c(F)c1Nc1ccc(I)cc1Cl`, the Potency entry in test [2] was “inactive”. The Potency in test [3] was 21.1 µM (active) and 11.8 µM (active).

For `O=C(O)c1cc(=O)c2c(OCC(O)COc3cccc4oc(C(=O)O)cc(=O)c34)cccc2o1`, the Potency result in test [1], in test [2] and in test [3] was “inactive” throughout.

On to `Cc1ccc(S(=O)(=O)NC(=O)NN2CC3CCCC3C2)cc1` (centres undefined), for which the Potency result in test [1], in test [2] and in test [3] was “inactive” each time.

For the molecule `Clc1ccc(C(Cn2ccnc2)OCc2ccc(Sc3ccccc3)cc2)c(Cl)c1` (centres undefined), the Potency result in test [1], in test [2] and in test [3] was “inactive” in each case.

`O=C(NC(Cc1cc(=O)[nH]c2ccccc12)C(=O)O)c1ccc(Cl)cc1` (centres undefined): the Potency result in test [1], in test [2] and in test [3] was “inactive” in each case.

With `COc1cc2c(N3CCN(C(=O)Nc4ccc(OC(C)C)cc4)CC3)ncnc2cc1OCCCN1CCCCC1`, the Potency result in test [1], in test [2] and in test [3] was “inactive” in each case.

Turning to `Cc1ncc([N+](=O)[O-])n1CC(C)O` (centres undefined), the Potency result in test [1], in test [2] and in test [3] was “inactive” each time.

In the case of `C=C(c1ccc(C(=O)O)cc1)c1cc2c(cc1C)C(C)(C)CCC2(C)C`, the Potency result in test [1] and in test [2] was “inactive” in each case.

The values are drawn from PubChem BioAssay (NCATS).
